Measurements taken from PubChem BioAssay (NCI).
Several values for one entry are separate records, joined by “and”; a condition that tells them apart may be missing. Equal values may be shown once. About 83,000 compounds went through this panel and 20% of them were active in at least one assay; those are over-represented in the sample as a whole.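 Assay: single dose, 48 h. Readout: percent growth (0 = no net growth; negative = cell death). Active: <10.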 Activity calls are given as the source filed them.

Columns and labels:
Test in all cases: NCI-60 one-dose screen, 48 h (100 = growth as untreated, 0 = no growth, -100 = all killed)
HCT-15 colon = settings: 10 µM unless noted
HT29 colon = settings: 10 µM unless noted
SNB-75 CNS = settings: 10 µM unless noted
SNB-19 CNS = settings: 10 µM unless noted
PC-3 prostate = settings: 10 µM unless noted
SK-MEL-5 melanoma = settings: 10 µM unless noted
UACC-62 melanoma = tested on: UACC-62 melanoma
LOX IMVI melanoma = settings: 10 µM unless noted
SK-MEL-28 melanoma = settings: 10 µM unless noted
U251 CNS = settings: 10 µM unless noted

Structure (SMILES) | growth (HCT-15 colon) | growth (HT29 colon) | growth (SNB-75 CNS) | growth (SNB-19 CNS) | growth (PC-3 prostate) | growth (SK-MEL-5 melanoma) | growth (UACC-62 melanoma; 10 µM unless noted) | growth (LOX IMVI melanoma) | growth (SK-MEL-28 melanoma) | growth (U251 CNS) | growth (UACC-62 melanoma; 10 µM) | growth (UACC-62 melanoma; 100 µM)
CCC(=O)Oc1ccc(OCc2ccccc2)cc1 | 103% (inactive) and 97% (inactive) | 98.7% (inactive) and 91.2% (inactive) | 98.2% (inactive) and 105% (inactive) | 97.7% (inactive) and 96.5% (inactive) | 77.6% (inactive) and 58.7% (inactive) | 84.1% (inactive) and 73.6% (inactive) | 81.8% (inactive) and 79.9% (inactive) | 88.8% (inactive) and 84.7% (inactive) | 122% (inactive) and 111% (inactive) | – | – | –
CC(=O)Oc1cc(C)c(OC(C)=O)c(C)c1C | 98% (inactive) | 114% (inactive) | 132% (inactive) | 96.4% (inactive) | 90.5% (inactive) | 91.4% (inactive) | 93.1% (inactive) | 83.6% (inactive) | 130% (inactive) | – | – | –
CC(=O)Nc1ccc(OC(C)=O)cc1 | 13.5% (inactive) and 102% (inactive) | -0.769% (active) and 105% (inactive) | 37.6% (inactive) and 94.3% (inactive) | 35.2% (inactive) and 111% (inactive) | 11.5% (inactive) and 92.8% (inactive) | 92.8% (inactive) | 18.5% (inactive) and 108% (inactive) | -24% (active) and 100% (inactive) | 82.6% (inactive) and 110% (inactive) | – | – | –
CCC/C(=N/NC(N)=O)c1ccco1 | 103% (inactive) | 93.7% (inactive) | 75.2% (inactive) | 90.1% (inactive) | 86.8% (inactive) | 99.5% (inactive) | – | 98.1% (inactive) | 97.7% (inactive) | 91.8% (inactive) | – | –
CS(=O)(=O)c1nsc(N)n1 | 107% (inactive) | 101% (inactive) | 93.2% (inactive) | 98.5% (inactive) | 98% (inactive) | 102% (inactive) | 102% (inactive) | 98.2% (inactive) | 109% (inactive) | – | – | –
Nc1nc(N)c2cc(S(=O)(=O)c3ccccc3)ccc2n1 | 27.9% (inactive) and 25.6% (inactive) | 22.9% (inactive) and 15% (inactive) | 78.7% (inactive) and 76.9% (inactive) | 38.4% (inactive) and 49.2% (inactive) | 42.9% (inactive) and 52.7% (inactive) | 23.3% (inactive) and 25.3% (inactive) | 21.5% (inactive) and 53.7% (inactive) | 30.6% (inactive) and 19.2% (inactive) | 71% (inactive) and 68.9% (inactive) | – | – | –
CC(=O)Oc1ccc(C(c2ccc(OC(C)=O)cc2)c2ccccn2)cc1 | 84.3% (inactive) and 76.4% (inactive) | 91.8% (inactive) and 87.1% (inactive) | 56.7% (inactive) and 80.9% (inactive) | 104% (inactive) and 98.8% (inactive) | 73.6% (inactive) and 68.9% (inactive) | -7.6% (active) | – | 90.3% (inactive) and 77.5% (inactive) | 107% (inactive) | 96% (inactive) and 96.2% (inactive) | – | –
O=[N+]([O-])c1ccc(NC2CCCCC2)nc1 | 106% (inactive) and 102% (inactive) | 106% (inactive) and 104% (inactive) | 102% (inactive) and 96.9% (inactive) | 103% (inactive) and 108% (inactive) | 105% (inactive) and 98% (inactive) | 112% (inactive) and 106% (inactive) | 104% (inactive) and 92.2% (inactive) | 94% (inactive) | 128% (inactive) and 111% (inactive) | – | – | –
CC(C)(C)OC(=O)c1ccc(NCc2cc(O)ccc2O)cc1 | -30.1% (active) | 73.5% (inactive) | 30.5% (inactive) | 62.6% (inactive) | 12.5% (inactive) | 52.4% (inactive) | – | 24.3% (inactive) | 8.43% (active) | 20.5% (inactive) | – | –
COC(=O)CCOc1ccccc1 | 101% (inactive) | 97.9% (inactive) | 61.1% (inactive) | 99.5% (inactive) | 85.3% (inactive) | 95.5% (inactive) | 99% (inactive) | 91.3% (inactive) | 123% (inactive) | – | – | –
COC(=O)c1ccccc1Cl | 100% (inactive) | 111% (inactive) | 96.6% (inactive) | 108% (inactive) | 96.9% (inactive) | 103% (inactive) | 104% (inactive) | 98.6% (inactive) | 115% (inactive) | – | – | –
C/C=C(/C(=O)NC(N)=O)C(C)C | 110% (inactive) | 106% (inactive) | 120% (inactive) | 110% (inactive) | 105% (inactive) | 115% (inactive) | – | 100% (inactive) | 117% (inactive) | 98.8% (inactive) | – | –
O=c1[nH]c(=S)[nH]n1C(=S)n1[nH]c(=S)[nH]c1=O | 112% (inactive) | 106% (inactive) | 92% (inactive) | 99.9% (inactive) | 83.3% (inactive) | 93% (inactive) | – | 95.6% (inactive) | 114% (inactive) | 93.6% (inactive) | – | –
O=c1[nH]c(=O)n(C2OC(CO)C(O)C2O)cc1I (stereo unspecified) | 114% (inactive) and 107% (inactive) | 96.9% (inactive) | 91.6% (inactive) and 87.6% (inactive) | 108% (inactive) and 107% (inactive) | 87.4% (inactive) and 91.9% (inactive) | 101% (inactive) and 113% (inactive) | – | 98.9% (inactive) and 92.4% (inactive) | 106% (inactive) and 110% (inactive) | 99.1% (inactive) and 111% (inactive) | – | –
COc1ccc([N+](=O)[O-])cc1OC | 96.3% (inactive) and 98.9% (inactive) | 112% (inactive) and 101% (inactive) | 98% (inactive) | 102% (inactive) and 107% (inactive) | 94.1% (inactive) and 102% (inactive) | 104% (inactive) and 106% (inactive) | 104% (inactive) and 107% (inactive) | 98.2% (inactive) and 101% (inactive) | 95.9% (inactive) and 107% (inactive) | – | – | –
COc1cc2oc3cc(=O)cc4oc(-c5ccccc5)cc(c2c2c1CCC(c1ccccc1)O2)c43 (stereo unspecified) | 62.8% (inactive) | 71.9% (inactive) | 68.2% (inactive) | 98.9% (inactive) | 58.9% (inactive) | 78% (inactive) | – | 56.7% (inactive) | 90.1% (inactive) | 87.3% (inactive) | – | –
N#CC(=S)Nc1ccc(Cl)c(Cl)c1 | 13.6% (inactive) | 12.5% (inactive) | -3.27% (active) | 4.95% (active) | 23.1% (inactive) | -61.7% (active) | – | – | 25.2% (inactive) | – | 5.74% (active) | -12.1% (active) and -100% (active)
CCCCNC(=O)c1ccccc1C | 93.4% (inactive) | 102% (inactive) | 99% (inactive) | 98.2% (inactive) | 88.2% (inactive) | 93.3% (inactive) | – | 96.9% (inactive) | 101% (inactive) | 99.3% (inactive) | – | –
O=[N+]([O-])c1cccc2ccc(N/N=C/c3ccccc3O)nc12 | 93.6% (inactive) and 98% (inactive) | 93.3% (inactive) and 106% (inactive) | 67.8% (inactive) and 87.9% (inactive) | 99.3% (inactive) and 108% (inactive) | 76.1% (inactive) and 84.4% (inactive) | 88% (inactive) and 90.9% (inactive) | – | 83.6% (inactive) and 91.4% (inactive) | 134% (inactive) and 109% (inactive) | 93.7% (inactive) and 98.6% (inactive) | – | –
COc1ccc(CCN=Cc2ccc(Cl)cc2)cc1OC | 106% (inactive) | 107% (inactive) | 127% (inactive) | 101% (inactive) | 116% (inactive) | 107% (inactive) | 107% (inactive) | 95.8% (inactive) | 121% (inactive) | – | – | –
O=C1C=CC(n2cc(F)c(=O)[nH]c2=O)O1 (stereo unspecified) | 57.8% (inactive) | 39.4% (inactive) | 79.8% (inactive) | 79% (inactive) | 92.9% (inactive) | 60.4% (inactive) | 44.5% (inactive) | 54.8% (inactive) | 75.1% (inactive) | – | – | –
OCCS | 104% (inactive) | 97% (inactive) | 91.1% (inactive) | 108% (inactive) | 99.8% (inactive) | 100% (inactive) | 103% (inactive) | 96.2% (inactive) | 109% (inactive) | – | – | –
N#Cc1ccc(/C=C/C(=O)c2ccccc2)cc1 | 49.6% (inactive) and 82.3% (inactive) | 12% (inactive) and 70.5% (inactive) | 87.3% (inactive) | 89.9% (inactive) | 52.2% (inactive) | 90.9% (inactive) and 102% (inactive) | 91.3% (inactive) and 89.9% (inactive) | 28% (inactive) and 82% (inactive) | 124% (inactive) and 93.1% (inactive) | – | – | –
COC(=O)c1nc(=S)[nH]c(C(=O)OC)c1C(=O)c1ccccc1 | 103% (inactive) | 109% (inactive) | 86.6% (inactive) | 102% (inactive) | 91.2% (inactive) | 103% (inactive) | – | 94.2% (inactive) | 105% (inactive) | 105% (inactive) | – | –
